This is a sample that favours compounds with a hit; in the whole collection about 0.86% have one here.
IDE inh: human IDE inhibitors in live cells, primary screen, fluorescence polarization, HEK cells, FAbetaB substrate | Insulin-degrading enzyme (Homo sapiens), P14735 | inhibition, % at 5.59 µM | FAbetaB cleavage | 0.41% of 320,000 active;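 active = percent inhibition above the average of all tested compounds plus 3 SD, set per screening campaign, cut at about 16% in these data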;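 note: IDE supplied by intact live HEK cells; FP after avidin binding of uncleaved biotin substrate so inhibition keeps polarization high; 0% = DMSO wells and 100% = 60 µM reference IDE inhibitor Ii1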
IDE act: human IDE activators in live cells, primary screen, fluorescence polarization, HEK cells, FAbeta-B substrate; activation, % at 5.96 µM; AID 493087, 2011; FAbeta-B cleavage; 0% vehicle, 100% cell-free pure enzyme wells; 0.073% of 340,000 active; Insulin-degrading enzyme (Homo sapiens), P14735;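 active = activation above the mean of all tested compounds plus 3 SD, set per screening campaign, cut at about 17% in these data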
NOD2-RIPK2 inh: NOD2-RIPK2 binding disruptors in cells, primary screen, fluorescence, CHO cells, BLA complementation; 0.38% of 360,000 active; Receptor-interacting serine/threonine-protein kinase 2 (Homo sapiens), O43353; CCF4 ratio; inhibition, % at 4.98 µM; in the data active = inhibition above about 21%;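 note: 0% = vehicle only and 100% = reference blocker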
TLR4 MyD88 comp: inhibitors of TLR4-MyD88 association in cells, primary screen, cell-based, HeLa CL3-4, BLA complementation, FRET ratio; Toll-like receptor 4 (Homo sapiens) + Myeloid differentiation primary response protein …; inhibition, % at 8.4 µM; 0.18% of 200,000 active; AID 861, 2007; HeLa CL3-4 TLR4/MyD88 BLA complementation; in the data active = inhibition above about 25%;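 note: 0% = vehicle and 100% = reference inhibitor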
TLR9-MyD88 inh: inhibitors of TLR9-MyD88 association in cells, primary screen, cell-based, CHO, BLA complementation, fluorescence. Toll-like receptor 9 (Homo sapiens) + Myeloid differentiation primary response protein …. CCF4 FRET ratio. inhibition, % at 4.98 µM. 0.21% of 340,000 active. AID 504734, 2011;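 active = inhibition above the mean over all tested compounds plus 3 SD, cut at about 21% in these data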;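 note: 0% = DMSO only wells and 100% = clavulanate BLA inhibitor control wells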
NOD2-RIPK2 conf: NOD2-RIPK2 binding disruptors, retest, confirmation, fluorescence, CHO cells, BLA complementation, triplicate. shares compounds with NOD2-RIPK2 inh. AID 624370, 2012. inhibition, % at 4.98 µM. 70% of 1,200 active. CCF4 FRET;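 active = mean inhibition across replicates above a set limit taken from the earlier primary screen, cut at about 21% in these data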;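 note: 0% = DMSO-only wells and the high end = clavulanate BLA-blocked wells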
BLA counter: counter-screen for NOD2-RIPK2 interaction inhibitors: BLA reporter. CHO BLA reporter, CCF4 FRET ratio, counterscreen. AID 624371. shares compounds with NOD2-RIPK2 inh. inhibition, % at 4.98 µM. 57% of 1,200 active;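 active = mean inhibition above the low-control mean inhibition plus three low-control SD, cut at about 11% in these data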;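 note: 0% = DMSO only wells and 100% = clavulanate high control wells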
Numbers without * were called inactive.

For COC(=O)c1c(C)oc2ccc(N(C(C)=O)S(=O)(=O)c3ccccc3)cc12 the results were IDE inh 8, IDE act 0, NOD2-RIPK2 inh 2 and TLR9-MyD88 inh 4.
Screening COc1ccc(C(=O)NCCS(=O)(=O)N2CCc3ccccc3C2)cc1OC returned IDE inh 0, IDE act 0, NOD2-RIPK2 inh -5 and TLR9-MyD88 inh -6.
Screening CC(C)(C)c1ccc(/C=C2\Oc3cc(O)ccc3C2=O)cc1 returned IDE inh 13, IDE act -2, NOD2-RIPK2 inh 24*, TLR9-MyD88 inh 21, NOD2-RIPK2 conf 27* and BLA counter 45*.
`COc1ccc(CNC(=O)c2nc(S(=O)(=O)Cc3ccccc3)ncc2Cl)cc1` gave IDE inh 8, IDE act -2, NOD2-RIPK2 inh 62*, TLR9-MyD88 inh 8, NOD2-RIPK2 conf 63* and BLA counter 15*.
For Cc1ccc2nc(N3CCN(C(=O)CCCC(=O)O)CC3)nc(-c3ccccc3)c2c1 the results were IDE inh -1, IDE act -7, NOD2-RIPK2 inh 19 and TLR9-MyD88 inh 5.
`O=C(NCc1ccc2c(c1)OCO2)c1nc(S(=O)(=O)Cc2ccccc2)ncc1Cl` gave IDE inh -1, IDE act 3, NOD2-RIPK2 inh 36*, TLR9-MyD88 inh 0, NOD2-RIPK2 conf 29* and BLA counter 6.
For CCOc1ccccc1C(=O)Oc1cc(C)[nH]c(=O)c1[N+](=O)[O-] the results were IDE inh -2, IDE act -3, NOD2-RIPK2 inh 97*, TLR9-MyD88 inh 8, NOD2-RIPK2 conf 1 and BLA counter -1.
CCOC(=O)CN1C(=O)COc2ccc(C(C)(C)C)cc21 was read as IDE inh 4, IDE act -5, NOD2-RIPK2 inh 3, TLR4 MyD88 comp -11 and TLR9-MyD88 inh -5.
For NNC(=S)NCc1cccnc1 the results were IDE inh -4, IDE act 9, NOD2-RIPK2 inh -4, TLR4 MyD88 comp -3 and TLR9-MyD88 inh 11.
`Cc1c(C(=O)O)oc2c1C(=O)CC(C)(C)C2` gave IDE inh 2, IDE act -2, NOD2-RIPK2 inh -3, TLR4 MyD88 comp 12 and TLR9-MyD88 inh 6.
`O=C(C(=Cc1ccc(F)cc1)C(=O)c1ccccc1)c1ccccc1` gave NOD2-RIPK2 inh 29*, NOD2-RIPK2 conf 13 and BLA counter -3.
For Cc1nc(C)c(C(=O)NCc2ccccc2Cl)o1 the results were IDE inh 4, IDE act 3, NOD2-RIPK2 inh -3, TLR4 MyD88 comp 13 and TLR9-MyD88 inh 14.
Screening CCOC(=O)c1ccc(NC(=O)Nc2ccon2)cc1 returned IDE inh 4, IDE act 5, NOD2-RIPK2 inh 22*, TLR9-MyD88 inh 11, NOD2-RIPK2 conf 21* and BLA counter -2.
For CCCCCNC(=O)C(c1cc2ccccc2o1)n1c(=O)c(-c2cc3ccccc3[nH]2)nc2ccccc21 (stereo not drawn) the results were NOD2-RIPK2 inh 48*, NOD2-RIPK2 conf 43* and BLA counter 66*.
Screening CC(C)(C=O)C1=CC(=O)c2ccccc2C1=O returned IDE inh 12, IDE act -16, NOD2-RIPK2 inh 23*, TLR4 MyD88 comp -9, TLR9-MyD88 inh 14, NOD2-RIPK2 conf 86* and BLA counter 4.
